Screens as filed in PubChem BioAssay.
Sfp inh – qHTS Assay for Inhibitors of Bacillus subtilis Sfp phosphopantetheinyl transferase (PPTase); 4'-phosphopantetheinyl transferase ffp (Bacillus subtilis), Q9F4F7; Biochemical Sfp PPTase activity, qHTS; Potency, µM, most hits filed as inhibitors; 310,000 tested, 3.5% active;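 also: the enzyme is Sfp with the accession as filed and its product quenches rhodamine fluorescence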
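Step 1, compound plus 15 nM Sfp-PPTase, 15 min, room temperature. Step 2, add rhodamine-CoA (5 uM) and BHQ-2-YbbR (12.5 uM). Step 3, read 525/598 nm fluorescence at 0 and 30 min.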
KDM4E inh – qHTS Assay for Inhibitors of Human Jumonji Domain Containing 2E (JMJD2E). Lysine-specific demethylase 4E (Homo sapiens), B2RXH2. JMJD2E catalytic domain, FDH-coupled NADH fluorescence (FDH is formaldehyde dehydrogenase). Potency, µM (highest dose often 57.1 µM), usual class: inhibitors. 230,000 tested, 1.6% active. AID 2147, 2009; active = well fitted inhibition curve with a large enough effect, not every such curve was filed as active; inconclusive = small, poorly fitted or top-dose-only effect, or another doubt; inactive = no such curve, though single readings can be large or run the other way; also: nearly all actives have a fitted effect of over 50% in size
GoLoco inh red – qHTS Assay for Inhibitors of RGS12 GoLoco Motif Activity (Red Fluorophore) | 230,000 tested, 0.44% active | AID 880, 2007 | Gai1:RGS12 GoLoco peptide FP, rhodamine, 10 min | Potency, µM (highest dose often 61.6 µM), actives largely listed as inhibitors | Guanine nucleotide-binding protein G(i) subunit alpha-1 (Homo sapiens), P63096; active = well fitted inhibition curve with a large enough effect, not every such curve was filed as active; inactive = no such curve, though single readings can be large or run the other way; also: nearly all actives have a fitted effect of over 30% in size
Target sequence (P63096 whole entry, looked up): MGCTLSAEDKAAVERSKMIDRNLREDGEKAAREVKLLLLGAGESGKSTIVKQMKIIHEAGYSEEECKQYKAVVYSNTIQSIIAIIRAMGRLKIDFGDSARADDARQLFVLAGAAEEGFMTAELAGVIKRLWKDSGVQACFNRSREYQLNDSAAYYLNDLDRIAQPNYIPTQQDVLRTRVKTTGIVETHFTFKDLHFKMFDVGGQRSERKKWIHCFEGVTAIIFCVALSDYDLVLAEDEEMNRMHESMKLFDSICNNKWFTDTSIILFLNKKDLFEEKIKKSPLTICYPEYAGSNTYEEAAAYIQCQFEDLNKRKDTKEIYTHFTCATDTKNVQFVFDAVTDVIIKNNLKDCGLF
ALDH1A1 block – qHTS Assay for Inhibitors of Aldehyde Dehydrogenase 1 (ALDH1A1); Aldehyde dehydrogenase 1A1 (Homo sapiens), P00352; Purified ALDH1A1, NADH fluorescence, propionaldehyde substrate; Potency, µM (doses to about 75.3 µM), hits mostly inhibitors; 220,000 tested, 7.3% active; AID 1030, 2008; active = well fitted inhibition curve with a large enough effect, not every such curve was filed as active; inconclusive = small, poorly fitted or top-dose-only effect, or another doubt; inactive = no such curve, though single readings can be large or run the other way
Coupling enz – qHTS Assay for Inhibitors of Fructose-1,6-bisphosphate Aldolase from Giardia Lamblia: Coupling assay counterscreen | coupling enzyme system counterscreen, AmpLite Red fluorescence | 290,000 tested, 0.67% active | AID 2472, 2010 | activity change, negative = inhibition, % at 58.2 µM, hits read low; in the data active = activity change below about -30%
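Final compound at 57.5 uM, incubated 10 min at RT with coupling enzyme reagent (glyceraldehyde-3-phosphate), then 20 min with substrate and AmpLite Red detection. Fluorescence read at 525/598 nm; tests interference with the coupling assay, not aldolase inhibition.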
NPSR antagonist – qHTS Assay for Antagonists of the Neuropeptide S Receptor: cAMP Signal Transduction. Q6W5P4. CHO-NPSR cells, cAMP TR-FRET, antagonist mode. Potency, µM (series often up to 38.3 µM), hits mostly inhibitors. 220,000 tested, 1% active. AID 1461, 2008; also: nearly all actives have a fitted effect of over 50% in size
Numbers stand for hits. Shown are actives, neighbours in structure and some others; about 8.5% of the full set was active somewhere. Unless noted, calls follow the shape of the dose curve; as a rule, active = well fitted curve in the direction sought with a large enough effect; inconclusive = small, poorly fitted or top-dose-only effect, or another doubt; inactive = no such curve, though single readings can be large; an effect the other way counts as inactive or inconclusive.

CCOc1cccc(/C=N/NS(=O)(=O)c2ccc(C)c([N+](=O)[O-])c2)c1O was read as Sfp inh 56µM, KDM4E inh inactive, GoLoco inh red inactive, ALDH1A1 block 4µM, Coupling enz inactive and NPSR antagonist inactive.
For COc1ccc(C[C@@H]2CN3C(=NC[C@@H]3Cc3ccc(O)cc3)N2C[C@H](C)NC(=O)CCC2CCCCC2)cc1 the results were Sfp inh 79.4µM, KDM4E inh inactive, GoLoco inh red inactive, Coupling enz inactive and NPSR antagonist inactive.
Screening O=C1/C(=C\c2ccco2)CCC/C1=C\c1ccco1 returned Sfp inh 11µM, KDM4E inh inactive, GoLoco inh red inactive, ALDH1A1 block 5.6µM, Coupling enz inactive and NPSR antagonist inactive.
Screening O=C(COC(=O)CCSc1ccccc1)NCc1ccc(F)cc1 returned Sfp inh inactive, KDM4E inh inactive, GoLoco inh red inactive, ALDH1A1 block inactive, Coupling enz inactive and NPSR antagonist inactive.
For COC1CCCCC1NS(=O)(=O)c1ccccc1 (stereo not given) the results were Sfp inh inactive, KDM4E inh inactive, GoLoco inh red inactive, ALDH1A1 block inconclusive, Coupling enz inactive and NPSR antagonist inconclusive.
Screening COc1cc(OC)cc(C(=O)NC(c2ccccc2)c2ccccc2)c1 returned Sfp inh inactive and Coupling enz inactive.
Screening COc1ccc(S(=O)(=O)Nc2cc(C)c(O)c(S(=O)(=O)c3ccccc3)c2)cc1 returned Sfp inh inactive, KDM4E inh inactive, GoLoco inh red inactive, ALDH1A1 block inconclusive, Coupling enz inactive and NPSR antagonist inactive.
For CC(=NCCN1CCNCC1)C1=C(O)CC(C)(C)CC1=O the results were Sfp inh inactive, KDM4E inh inactive, ALDH1A1 block 25µM, Coupling enz inactive and NPSR antagonist inactive.
Cc1ccc(N2C(=O)SC(N(CC(=O)O)c3cccc(C)c3)C2=O)cc1 (stereo not given) was read as Sfp inh inactive, KDM4E inh inactive, GoLoco inh red inactive, ALDH1A1 block inconclusive, Coupling enz inactive and NPSR antagonist inactive.
Nc1ccccc1SCc1c(Cl)cccc1Cl was read as Sfp inh inactive, KDM4E inh inactive, GoLoco inh red inactive, Coupling enz inactive and NPSR antagonist inactive.
`O=C1/C(=C/c2ccco2)SC(=S)N1C1CCS(=O)(=O)C1` (stereo not given) gave Sfp inh inactive, KDM4E inh inactive, GoLoco inh red inactive, ALDH1A1 block 8.91µM, Coupling enz -45.1 and NPSR antagonist inactive.
Screening NC(=O)C1c2ccccc2CCc2ccccc21 returned Sfp inh inactive.
COc1cc(OC)c(N(C)C(=O)c2cn(C)c(=O)c3cc(OC)c(OC)cc23)cc1Cl was read as Sfp inh inactive and Coupling enz inactive.
